{
  "source": "the supplement of paper PMC4840960",
  "note": "Counter-ions that a name gives are not always drawn.",
  "data": [
    {"system": "E18 rat cortical neuron-glia co-culture", "assay": "myelination (MBP fiber length per Olig2+ nucleus), % of 1 µM DAPT response (DMSO = 0) (% of DAPT); higher = more myelination, active = 50 or more", "details": "1 µM; treatment time: 8 days (DIV5-DIV13)", "summary_of_the_method": "(§1)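 Four 10X fields in each of duplicate wells were analysed after cultures were fixed in 4 % paraformaldehyde and immunostained for MBP and Olig2, with DAPI as the nuclear counterstain. The cultures were papain-dissociated primary E18 rat cortical co-cultures at 20,000 cells/well on poly-d-lysine/laminin 96-well plates, dosed with library compounds at 1 or 5 µM in myelination medium from DIV5 to DIV13. The myelination readout was continuous straight MBP fiber length per Olig2+ nucleus, with 0.1 % DMSO set to 0 and a 1 µM positive control set to 100.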", "values": [
      {"smiles": "CC(C)[N+](C)(CCOC(=O)C1c2ccccc2Oc2ccccc21)C(C)C", "note": "[Propantheline]", "myelination": "-4.45 (inactive)"},
      {"smiles": "Cn1c(=O)c2nc[nH]c2n(C)c1=O", "note": "[Theophylline]", "myelination": "-7.88 (inactive)"},
      {"smiles": "CN(C)CCc1c[nH]c2ccc(C[C@H]3COC(=O)N3)cc12", "note": "[Zolmitriptan]", "myelination": "-9.2 (inactive)"},
      {"smiles": "CCCCNC(=O)NS(=O)(=O)c1ccc(C)cc1", "note": "[Tolbutamide]", "myelination": "-1.85 (inactive)"},
      {"smiles": "CCCc1nc(C(C)(C)O)c(C(=O)O)n1Cc1ccc(-c2ccccc2-c2nnn[nH]2)cc1", "note": "[Olmesartan]", "myelination": "-32.2 (inactive)"},
      {"smiles": "CN1CCN(C2=Nc3ccccc3Oc3ccc(Cl)cc32)CC1", "note": "[Loxapine]", "myelination": "-14.9 (inactive)"},
      {"smiles": "COc1ccc(CC2c3cc(OC)c(OC)cc3CC[N+]2(C)CCC(=O)OCCCCCOC(=O)CC[N+]2(C)CCc3cc(OC)c(OC)cc3C2Cc2ccc(OC)c(OC)c2)cc1OC", "note": "(configuration not stated) [Atracurium]", "myelination": "-11.6 (inactive)"},
      {"smiles": "CC1CNc2c(cccc2S(=O)(=O)N[C@@H](CCCNC(=N)N)C(=O)N2CC[C@@H](C)C[C@@H]2C(=O)O)C1", "note": "(some centres not stated) [Argatroban]", "myelination": "-43.9 (inactive)"},
      {"smiles": "CC(C)C(=O)Nc1ccc([N+](=O)[O-])c(C(F)(F)F)c1", "note": "[Flutamide]", "myelination": "-7.82 (inactive)"},
      {"smiles": "CC(=O)Nc1nnc(S(N)(=O)=O)s1", "note": "[Acetazolamide]", "myelination": "-4.45 (inactive)"},
      {"smiles": "O=c1n(CCCN2CCN(c3cccc(Cl)c3)CC2)nc2ccccn12", "note": "[Trazodone]", "myelination": "-42.9 (inactive)"},
      {"smiles": "O=C(O)c1cccnc1", "note": "[Niacin]", "myelination": "9.03 (inactive)"},
      {"smiles": "CCOc1cc(N)c(Cl)cc1C(=O)NCC1CN(Cc2ccc(F)cc2)CCO1", "note": "(configuration not stated) [Mosapride]", "myelination": "-41.5 (inactive)"},
      {"smiles": "OC[C@H]1O[C@@H](Oc2cc(O)cc(/C=C/c3ccc(O)cc3)c2)[C@H](O)[C@@H](O)[C@@H]1O", "note": "[Polydatin]", "myelination": "-20.3 (inactive)"},
      {"smiles": "CCOC(=O)c1ncn2c1CN(C)C(=O)c1cc(F)ccc1-2", "note": "[Flumazenil]", "myelination": "-6.81 (inactive)"},
      {"smiles": "COc1ccc2cc(CCC(C)=O)ccc2c1", "note": "[Nabumetone]", "myelination": "-8.32 (inactive)"},
      {"smiles": "CC(C(=O)O)c1cccc(C(=O)c2ccccc2)c1", "note": "(configuration not stated) [Ketoprofen]", "myelination": "-5.15 (inactive)"},
      {"smiles": "CN1C2CCCC1CC(NC(=O)c1nn(C)c3ccccc13)C2", "note": "(configuration not stated) [Granisetron]", "myelination": "-10.7 (inactive)"},
      {"smiles": "Clc1cccc(Cl)c1NC1=NCCN1", "note": "[Clonidine hydrochloride]", "myelination": "-10.4 (inactive)"},
      {"smiles": "Cc1cccc(Nc2ccccc2C(=O)O)c1C", "note": "[Mefenamic Acid]", "myelination": "-6.36 (inactive)"},
      {"smiles": "COC(=O)C1=C(C)NC(C)=C(C(=O)OC(C)C)C1c1cccc2nonc12", "note": "(configuration not stated) [Isradipine]", "myelination": "-16.2 (inactive)"},
      {"smiles": "CN(C)CCCC1(c2ccc(F)cc2)OCc2cc(C#N)ccc21", "note": "(configuration not stated) [Citalopram]", "myelination": "-18.2 (inactive)"},
      {"smiles": "Cc1ccc(NC(=O)c2ccc(CN3CCN(C)CC3)cc2)cc1Nc1nccc(-c2cccnc2)n1", "note": "[Imatinib mesylate]", "myelination": "-5.16 (inactive)"},
      {"smiles": "COC(=O)C1=C(C)NC(C)=C(C(=O)OC)C1c1ccccc1[N+](=O)[O-]", "note": "[Nifedipine]", "myelination": "-18.3 (inactive)"},
      {"smiles": "CCC(=O)O[C@@H]1CC(=O)O[C@H](C)C/C=C/C=C/[C@H](O)[C@H](C)C[C@H](CC=O)[C@H](O[C@@H]2O[C@H](C)[C@@H](O[C@H]3C[C@@](C)(O)[C@@H](OC(=O)CC)[C@H](C)O3)[C@H](N(C)C)[C@H]2O)[C@H]1OC", "note": "[Midecamycin]", "myelination": "-9.01 (inactive)"},
      {"smiles": "COC(=O)CCc1ccc(OCC(O)CNC(C)C)cc1", "note": "(configuration not stated) [Esmolol]", "myelination": "2.16 (inactive)"},
      {"smiles": "Cc1cc2c(s1)Nc1ccccc1N=C2N1CCN(C)CC1", "note": "[Olanzapine]", "myelination": "-0.209 (inactive)"},
      {"smiles": "C[C@]12CCC(=O)C=C1CC[C@@H]1[C@@H]2[C@@H](O)C[C@@]2(C)[C@H]1CC[C@]2(O)C(=O)COC(=O)CCC(=O)O", "note": "[Cortisol succinate]", "myelination": "0.996 (inactive)"}
    ]},
    {"system": "E18 rat cortical neuron-glia co-culture", "assay": "myelination (MBP fiber length per Olig2+ nucleus), % of 1 µM DAPT response (DMSO = 0) (% of DAPT); higher = more myelination, active = 50 or more", "details": "5 µM; treatment time: 8 days (DIV5-DIV13)", "summary_of_the_method": "as §1", "values": [
      {"smiles": "COc1ccccc1N1CCN(CC(O)COc2cccc3ccccc23)CC1", "note": "(configuration not stated) [Naftopidil]", "myelination": "15 (inactive)"},
      {"smiles": "C#C[C@]1(O)CC[C@H]2[C@@H]3[C@H](C)CC4=C(CCC(=O)C4)[C@H]3CC[C@@]21C", "note": "[Tibolone]", "myelination": "-13.2 (inactive)"},
      {"smiles": "CC(=O)/N=c1/sc(S(N)(=O)=O)nn1C", "note": "[Methazolamide]", "myelination": "-24.1 (inactive)"},
      {"smiles": "CCCc1nc2c(C)cc(-c3nc4ccccc4n3C)cc2n1Cc1ccc(-c2ccccc2C(=O)O)cc1", "note": "[Telmisartan]", "myelination": "2.94 (inactive)"},
      {"smiles": "CN(Cc1cnc2nc(N)nc(N)c2n1)c1ccc(C(=O)N[C@@H](CCC(=O)O)C(=O)O)cc1", "note": "[Methotrexate]", "myelination": "195 (active)"},
      {"smiles": "COc1ccc([C@@H]2Sc3ccccc3N(CCN(C)C)C(=O)[C@@H]2OC(C)=O)cc1", "note": "[Diltiazem]", "myelination": "-20.8 (inactive)"},
      {"smiles": "CN1CCC(=C2c3ccccc3CCc3sccc32)CC1", "note": "[Pizotyline]", "myelination": "-22 (inactive)"},
      {"smiles": "COc1cc(OC)c(C(=O)CCCN2CCCC2)c(OC)c1", "note": "[Buflomedil]", "myelination": "-13.3 (inactive)"},
      {"smiles": "CC(=O)OCC(=O)[C@@]12OC(C)(C)O[C@@H]1C[C@H]1[C@@H]3C[C@H](F)C4=CC(=O)C=C[C@]4(C)[C@@]3(F)[C@@H](O)C[C@@]12C", "note": "[Fluocinonide]", "myelination": "-66.2 (inactive)"},
      {"smiles": "C[C@]12C[C@H](O)[C@H]3[C@@H](CCC4=CC(=O)CC[C@@]43C)[C@@H]1CC[C@@H]2C(=O)CO", "note": "[Corticosterone]", "myelination": "-4.49 (inactive)"},
      {"smiles": "C[C@@H]1C[C@H]2[C@@H]3C[C@H](F)C4=CC(=O)C(Cl)=C[C@]4(C)[C@@]3(F)[C@@H](O)C[C@]2(C)[C@@]1(O)C(=O)CO", "note": "[Halometasone hydrate]", "myelination": "-30.1 (inactive)"},
      {"smiles": "CC(C)[N+](C)(CCOC(=O)C1c2ccccc2Oc2ccccc21)C(C)C", "note": "[Propantheline]", "myelination": "3.32 (inactive)"},
      {"smiles": "Cn1c(=O)c2nc[nH]c2n(C)c1=O", "note": "[Theophylline]", "myelination": "-20.2 (inactive)"},
      {"smiles": "CN(C)CCc1c[nH]c2ccc(C[C@H]3COC(=O)N3)cc12", "note": "[Zolmitriptan]", "myelination": "-14.6 (inactive)"},
      {"smiles": "CCCCNC(=O)NS(=O)(=O)c1ccc(C)cc1", "note": "[Tolbutamide]", "myelination": "-4.03 (inactive)"},
      {"smiles": "CCCc1nc(C(C)(C)O)c(C(=O)O)n1Cc1ccc(-c2ccccc2-c2nnn[nH]2)cc1", "note": "[Olmesartan]", "myelination": "-45 (inactive)"},
      {"smiles": "CN1CCN(C2=Nc3ccccc3Oc3ccc(Cl)cc32)CC1", "note": "[Loxapine]", "myelination": "4.82 (inactive)"},
      {"smiles": "COc1ccc(CC2c3cc(OC)c(OC)cc3CC[N+]2(C)CCC(=O)OCCCCCOC(=O)CC[N+]2(C)CCc3cc(OC)c(OC)cc3C2Cc2ccc(OC)c(OC)c2)cc1OC", "note": "(configuration not stated) [Atracurium]", "myelination": 63.1},
      {"smiles": "CC1CNc2c(cccc2S(=O)(=O)N[C@@H](CCCNC(=N)N)C(=O)N2CC[C@@H](C)C[C@@H]2C(=O)O)C1", "note": "(some centres not stated) [Argatroban]", "myelination": "-49.9 (inactive)"},
      {"smiles": "CC(C)C(=O)Nc1ccc([N+](=O)[O-])c(C(F)(F)F)c1", "note": "[Flutamide]", "myelination": "5.48 (inactive)"},
      {"smiles": "CC(=O)Nc1nnc(S(N)(=O)=O)s1", "note": "[Acetazolamide]", "myelination": "-1.11 (inactive)"},
      {"smiles": "O=c1n(CCCN2CCN(c3cccc(Cl)c3)CC2)nc2ccccn12", "note": "[Trazodone]", "myelination": "-62.2 (inactive)"},
      {"smiles": "O=C(O)c1cccnc1", "note": "[Niacin]", "myelination": "7.38 (inactive)"},
      {"smiles": "CCOc1cc(N)c(Cl)cc1C(=O)NCC1CN(Cc2ccc(F)cc2)CCO1", "note": "(configuration not stated) [Mosapride]", "myelination": "-56.5 (inactive)"},
      {"smiles": "OC[C@H]1O[C@@H](Oc2cc(O)cc(/C=C/c3ccc(O)cc3)c2)[C@H](O)[C@@H](O)[C@@H]1O", "note": "[Polydatin]", "myelination": "-3.53 (inactive)"},
      {"smiles": "CCOC(=O)c1ncn2c1CN(C)C(=O)c1cc(F)ccc1-2", "note": "[Flumazenil]", "myelination": "-19.8 (inactive)"},
      {"smiles": "COc1ccc2cc(CCC(C)=O)ccc2c1", "note": "[Nabumetone]", "myelination": "6.9 (inactive)"},
      {"smiles": "CC(C(=O)O)c1cccc(C(=O)c2ccccc2)c1", "note": "(configuration not stated) [Ketoprofen]", "myelination": "-3.55 (inactive)"},
      {"smiles": "CN1C2CCCC1CC(NC(=O)c1nn(C)c3ccccc13)C2", "note": "(configuration not stated) [Granisetron]", "myelination": "1.32 (inactive)"},
      {"smiles": "Clc1cccc(Cl)c1NC1=NCCN1", "note": "[Clonidine hydrochloride]", "myelination": "-5.88 (inactive)"},
      {"smiles": "Cc1cccc(Nc2ccccc2C(=O)O)c1C", "note": "[Mefenamic Acid]", "myelination": "38.7 (inactive)"},
      {"smiles": "COC(=O)C1=C(C)NC(C)=C(C(=O)OC(C)C)C1c1cccc2nonc12", "note": "(configuration not stated) [Isradipine]", "myelination": "34.9 (inactive)"},
      {"smiles": "CN(C)CCCC1(c2ccc(F)cc2)OCc2cc(C#N)ccc21", "note": "(configuration not stated) [Citalopram]", "myelination": "-19 (inactive)"},
      {"smiles": "Cc1ccc(NC(=O)c2ccc(CN3CCN(C)CC3)cc2)cc1Nc1nccc(-c2cccnc2)n1", "note": "[Imatinib mesylate]", "myelination": "37.1 (inactive)"},
      {"smiles": "COC(=O)C1=C(C)NC(C)=C(C(=O)OC)C1c1ccccc1[N+](=O)[O-]", "note": "[Nifedipine]", "myelination": "10 (inactive)"},
      {"smiles": "CCC(=O)O[C@@H]1CC(=O)O[C@H](C)C/C=C/C=C/[C@H](O)[C@H](C)C[C@H](CC=O)[C@H](O[C@@H]2O[C@H](C)[C@@H](O[C@H]3C[C@@](C)(O)[C@@H](OC(=O)CC)[C@H](C)O3)[C@H](N(C)C)[C@H]2O)[C@H]1OC", "note": "[Midecamycin]", "myelination": "1.11 (inactive)"},
      {"smiles": "COC(=O)CCc1ccc(OCC(O)CNC(C)C)cc1", "note": "(configuration not stated) [Esmolol]", "myelination": "-0.768 (inactive)"},
      {"smiles": "Cc1cc2c(s1)Nc1ccccc1N=C2N1CCN(C)CC1", "note": "[Olanzapine]", "myelination": "-13.5 (inactive)"},
      {"smiles": "C[C@]12CCC(=O)C=C1CC[C@@H]1[C@@H]2[C@@H](O)C[C@@]2(C)[C@H]1CC[C@]2(O)C(=O)COC(=O)CCC(=O)O", "note": "[Cortisol succinate]", "myelination": "17.9 (inactive)"}
    ]}
  ]
}
